The values that follow come from PubChem BioAssay (NCATS).

Records with an inconclusive call do not appear. Entries that show only a call come without a potency. Active and inactive are the calls of the source. Calls come from the whole dose curve; as a rule, active = well fitted cell-killing curve with a large enough effect; inconclusive = small, poorly fitted or top-dose-only effect; inactive = flat fitted curve, though single readings scatter.

The experiment in a line: qHTS of pediatric cancer cell lines to identify multiple opportunities for drug repurposing: Primary screen for control Hh wild type fibroblast cells (AID 1347106).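 Note: a drop in luminescence marks cytotoxicity and a rise apparent proliferation; nearly all actives have a fitted effect of over 55% in size.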 The following applies: Hh wild-type fibroblast viability, CellTiter-Glo luminescence, 48 h; series mostly up to 46 µM. In outline:
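Viability after 48 h compound treatment at 37C, 500-1,000 cells/well, read as ATP luminescence with CellTiter-Glo. Primary screens used 11-point (MIPE, 0.78 nM-46 µM) or 8-point (NPC, 0.59 nM-46 µM) final concentrations; follow-up screens used 11-point dilutions.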
A general note: Quantitative high-throughput screening tests each substance at several concentrations.
As to `FC1(F)C(F)(F)C(F)(F)C2(F)C(F)(F)C(F)(F)C(F)(F)C(F)(F)C2(F)C1(F)F` (stereo unspecified), the Potency result is “inactive”.
The value for `Nc1nc(N)c(-c2ccccc2)s1` was “inactive”; that for `C[N+]12CCC(CC1)C(OC(=O)C(O)(c1ccccc1)c1ccccc1)C2` (stereo unspecified) was “inactive”; that for `NS(=O)(=O)c1ccc(Cl)c(S(N)(=O)=O)c1` was “inactive”.
For `CCOc1ccccc1C(N)=O`, the Potency entry was “inactive”.
Turning to `CCCCN=C(N)N=C(N)N`, the Potency result is “inactive”.
For the compound `COc1ccc(C(=O)c2ccccc2O)c(O)c1`, the Potency entry was “inactive”.
The value for `C[C@@H](O)[C@H]1C(=O)N2C(C(=O)O)=C(S[C@@H]3CN[C@H](CNS(N)(=O)=O)C3)[C@H](C)[C@H]12` was “inactive”.
With `CCN(CC)CCNC(=O)COc1ccc(OC)cc1` the entry was “inactive”.
The value for `C[N+]1(CC2COC(c3ccccc3)(C3CCCCC3)O2)CCCCC1` (stereo unspecified) was “inactive”.
With `CCCCNC(=O)NS(=O)(=O)c1ccc(N)cc1`, the Potency entry is “inactive”.
The value for `Cc1ccc(S(=O)(=O)NC(=O)NC2CCCC2)cc1` was “inactive”; that for `NC1CCN(c2nc3c(cc2F)c(=O)c(C(=O)O)cn3-c2ccc(F)cc2F)C1` (stereo unspecified) was “inactive”.
In the case of `O=C(O)C1(C(=O)O)CCC1.[NH2-].[NH2-].[Pt+2]`, the Potency result is “inactive”.
With `CCc1ccc(C(=O)C(C)CN2CCCCC2)cc1` (stereo unspecified) the entry was “inactive”.
With `CC(=C(CCOC(=O)C(C)C)SSC(CCOC(=O)C(C)C)=C(C)N(C=O)Cc1cnc(C)nc1N)N(C=O)Cc1cnc(C)nc1N` the entry was “inactive”; with `CCCCCCCCCCCCCCCC(=O)O`, “inactive”.
The value for `CN1CCC(OC(c2ccccc2)c2ccccc2)CC1` was “inactive”.
Consider `CCCCCCCCCCCCSCCOCCO`, for which the Potency entry is “inactive”.
The value for `CN(Cc1ccc(C(C)(C)C)cc1)Cc1cccc2ccccc12` was “inactive”; that for `COc1cc(N)c(Cl)cc1C(=O)NC1CCN(Cc2ccccc2)CC1` was “inactive”.
Regarding `O=C(O)CCC(=O)Nc1ccc(S(=O)(=O)Nc2nccs2)cc1`, the Potency entry is “inactive”.
The value for `Cc1cc(CC(=O)O)c(C)n1-c1ccc(Cl)cc1` was “inactive”; that for `Cc1ccc(-c2ncc(Cl)cc2-c2ccc(S(C)(=O)=O)cc2)cn1` was “inactive”.
Turning to `O=C(Nc1ccc([N+](=O)[O-])cc1)Nc1ccc([N+](=O)[O-])cc1`, the Potency result is “inactive”.
As to `O=C(CN1CCN(Cc2ccc3c(c2)OCO3)CC1)N1c2ccccc2Sc2ccccc21`, the Potency result was “inactive”.
With `OCc1ccccn1` the entry was “inactive”; with `COc1ccc(C(Cl)=C(c2ccc(OC)cc2)c2ccc(OC)cc2)cc1`, “inactive”.
With `N#C/C(=C1\SCC(c2ccccc2Cl)S1)n1ccnc1` (stereo unspecified) the entry was “inactive”.
Take `CCN(CC)CCOC(=O)C(Cc1cccc2ccccc12)CC1CCCO1` (stereo unspecified): the Potency result was “inactive”.
For `CCN1CCCC(OC(=O)C(c2ccccc2)c2ccccc2)C1` (stereo unspecified), the Potency entry was “inactive”.
The value for `NCCNC(=O)c1ccc(Cl)cn1` was “inactive”; that for `CCN(CC)CCNC(=O)c1cc(Br)c(N)cc1OC` was “inactive”.
`CCOC(=O)c1c(N)sc2c1CCN(Cc1ccccc1)C2`: the Potency entry was “inactive”.
With `CN1CCN(C2=Nc3ccccc3Sc3ccc(Cl)cc32)CC1` the entry was “inactive”.
Consider `CN1CCN(C2=Nc3cc(F)ccc3Cc3ccccc32)CC1`, for which the Potency result is “inactive”.
